D1 PAM: potentiators of human D1 dopamine receptor; P21728; HEK293 TREx D1 cells, calcium flux, dopamine EC20 potentiation; potentiation, % at 10 µM; 360,000 tested, 0.036% active; AID 504651; in the data active = potentiation above about 30%; also: 0% is about no effect
D1 agonist: agonists of human D1 dopamine receptor. HEK293 T-REx D1 cells, calcium flux, agonist mode. activation, % at 2 µM. 360,000 tested, 1% active. AID 504660; also: 0% is about no effect
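Inducible HEK293 T-REx D1 cells, force-coupled to calcium signalling, were plated at 4000 cells/well with tetracycline and held overnight at 30 C. After no-wash calcium dye loading, compound-evoked calcium rise over 180 s flagged agonists.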
TRHR PAM: TRH receptor (human) allosteric enhancement; P34981; TRHR cells, fluo-8 calcium fluorescence, EC20 TRH enhancement; enhancement, % at 2 µM; 360,000 tested, 0.66% active; in the data active = enhancement above about 30%; also: 0% is about no effect
Target sequence (P34981 whole entry, looked up): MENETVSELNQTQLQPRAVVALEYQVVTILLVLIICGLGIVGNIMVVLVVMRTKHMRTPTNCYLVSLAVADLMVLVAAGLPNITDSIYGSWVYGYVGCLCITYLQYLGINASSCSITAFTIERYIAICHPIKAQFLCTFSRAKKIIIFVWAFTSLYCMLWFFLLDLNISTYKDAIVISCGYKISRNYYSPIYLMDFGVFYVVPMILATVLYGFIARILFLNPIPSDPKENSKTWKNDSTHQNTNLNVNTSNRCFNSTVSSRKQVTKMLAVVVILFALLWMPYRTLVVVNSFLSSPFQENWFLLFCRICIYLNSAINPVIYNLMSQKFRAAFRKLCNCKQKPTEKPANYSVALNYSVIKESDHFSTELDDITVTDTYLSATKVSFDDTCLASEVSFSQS
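Enhancer read-out: after compound pinning and an initial kinetic agonist-mode read, an EC20 of TRH (10 nM final) was injected and fluo-8 calcium signal (Ex 480/Em 530) followed at 1 s/cycle for 100 cycles in TRHR-expressing cells.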
D1 antagonist: antagonists of human D1 dopamine receptor; P21728; HEK293 TREx D1 cells, calcium flux, dopamine EC80; stronger effect = lower value; activity change, negative = inhibition, % at 10 µM; 360,000 tested, 3.2% active; AID 504652; in the data active = activity change below about -30%; also: % is scaled to controls: 0 for no effect and ±100 for the full control effect
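HEK293 T-REx cells expressing inducible, force-coupled D1 receptor; no-wash Ca dye, 30–90 min RT. Cmpd → 180 s read at 1 Hz → EC80 DA → 180 s read.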
TRHR agonist: agonists of human TRH receptor; TRHR cells, calcium flux fluo-8, FDSS agonist mode; 360,000 tested, 0.18% active; AID 493084; P34981; activation, % at 2 µM; also: 0% is about no effect
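TRHR-expressing cells, plated overnight in medium with 10% serum, were loaded with fluo-8 calcium dye at room temperature. After a 10 s baseline, library compound was pin-added and calcium release was recorded kinetically (ex 480/em 530) as agonist response.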
Active calls of the source: *; / = no result given; ! = a repeat was not active. Compounds with a hit are over-represented: about 4.6% of the library has one in this group of screens. Rule as the data show it, unless noted: active = activation above about 30%; inactive = the rest.

SMILES	D1 PAM	D1 agonist	TRHR PAM	D1 antagonist	TRHR agonist
Cc1ccc(C(C)C)c(OCCn2c(=O)oc3ccccc32)c1	-4.1	37.3*	2.6	2.9	-2.6
Cc1ccc(F)cc1NC(=O)CSc1nc(-c2cccs2)cc(C(F)(F)F)n1	3.8	1.1	2.2	6.1	0.0
CCOC(=O)c1ccc(NC(=O)CSc2nnc(CNC(=O)c3ccco3)o2)cc1	-3.7	6.4	-0.1	-11.2	-0.6
Oc1ccc(CCNc2ncnc3ccc(Cl)cc23)cc1	-8.6	6.9	-5.3	-40.2*	0.1
O=S1(=O)N=C(N/N=C/c2cccs2)c2ccccc21	-5.0	3.0	6.2	-30.8*	1.1
FC(F)(F)c1ccccc1/C=N/n1c(COc2ccccc2)n[nH]c1=S	-5.6	38.3*	2.5	-35.6*	-0.5
O=C(CN1CCC(Cc2ccccc2)CC1)NCCc1ccc(F)cc1	-7.3	2.4	1.4	5.0	-1.8
Cc1cc(C)cc(OCC(=O)Nc2ccc(-c3nc4ccccc4o3)cc2)c1	-3.1	9.0	-3.9	-32.2*	2.1
c1coc(CNc2ncnc3nc[nH]c23)c1	0.3	2.9	-0.4	0.5	0.6
O=C(NCc1ccccc1)c1ccc(Cl)cc1	-0.9	1.7	-2.4	-1.8	0.2
O=C(NCc1nc(-c2ccc(C(F)(F)F)cc2)no1)Nc1ccc(OC(F)(F)F)cc1	-9.3	10.4	-0.8	-36.7*	1.6
O=C(c1ccco1)N1CCN(S(=O)(=O)c2ccc([N+](=O)[O-])cc2)CC1	0.3	3.3	2.5	-33.8*	0.8
Cc1cccn2c(=O)c(C(=O)NCCc3ccccc3)cnc12	-2.6	1.5	-4.8	22.3	0.4
Cc1c(C(=O)NCc2ccccc2CN2CCCC2)oc2ccc(F)cc12	/	5.5	0.7	-32.5*	0.0
COc1ccc(CC(=O)OCC(=O)NC(=O)NC2CCCCC2)cc1	-2.4	1.5	39.1*	3.4	-0.2
O=Cc1c[nH]c2ccccc12	7.2	0.5	0.1	-54.9*	-1.2
O=C(NCC(c1cccs1)N1CCOCC1)c1ccc(Cl)nc1 (stereo unspecified)	-5.4	3.4	3.9	-8.5	0.1
Cc1ccc(O)c(C=Nc2cc(C)ccc2O)c1	-3.6	4.5	3.0	-35.2*	-0.3
CCOC(=O)c1sc(NC(=O)c2nc3nc(C)cc(C(F)F)n3n2)c(C(=O)OC(C)C)c1C	-0.8	0.9	-4.5	-10.5	-0.2
CCOc1ccc(S(=O)(=O)N2CCN(C)CC2)c(C)c1C	-3.9	1.9	0.6	-50.4*	0.3
CCCc1ccc(OCc2ccc(C(=O)Nc3ccccc3C(=O)OC)o2)cc1	-2.4	17.5	3.1	-11.9	1.3
Cc1cc2c(s1)c1cnn(Cc3ccc(SC(F)(F)F)cc3)c(=O)c1n2C	7.0	4.5	-3.9	6.7	-0.1
COc1ccc(N2CCN(c3ncnc4c3nc3n4CCCCC3)CC2)cc1	-4.5	9.3	0.5	-35.1*	-0.5
Cc1ccc(CN(Cc2cccn2-c2nnc(N3CCCC3=O)s2)C(=O)Nc2ccccc2Cl)cc1	-3.5	2.0	3.1	-68.9*	1.5
CCCn1c(=O)c(C(=O)NNC(=O)c2ccccc2[N+](=O)[O-])c(O)c2ccccc21	-15.7	1.7	0.8	-6.4	0.3
SMILES	D1 PAM	D1 agonist	TRHR PAM	D1 antagonist	TRHR agonist
Cc1c(Cl)cccc1NC(=O)CSc1nc(=O)[nH]c2c1CCC2	0.4	-1.9	-6.9	/	0.0
Cn1nnnc1SCC(=O)N1CCN(C(=O)c2ccco2)CC1	-2.4	7.0	3.0	-38.1*	-0.7
COCCCNCCCCOc1ccccc1-c1ccccc1	-7.8	15.3	4.0	-37.5*	0.2
Cc1ccc(NC2=C(Cl)C(=O)OC2OC(=O)c2ccco2)cc1 (stereo unspecified)	-1.2	4.5	-5.3	-20.7	0.2
COc1ccc(NC(=O)CN(C)C(=O)c2ccccc2OC)cc1	2.8	1.2	35.3*	1.6	0.7
Cc1ccc(C)c(NC(=O)C2CCCN(c3nc4ccccc4s3)C2)c1 (stereo unspecified)	3.2	0.2	-0.5	4.1	-1.5
Nc1cc(=O)nc(SCC(=O)Nc2ccccc2)n1CCc1ccccc1	-2.2	-1.1	3.9	6.9	-0.3
Cc1cc(C(F)(F)F)nn1Cc1n[nH]c(=S)n1-c1ccc(Cl)cc1	-0.5	0.8	3.2	-11.8	0.3
COCCn1c(/C=C/c2ccccc2)nc2ccccc21	-2.7	-1.0	5.9	-33.8*	-1.9
CCCCOc1ccc(C(=O)NNC(=O)C2C3C=CC(C3)C2C(=O)O)cc1 (stereo unspecified)	-6.5	2.2	-2.9	-82.0*	-0.5
COCCCNC(=O)c1cc2c(=O)n3cccc(C)c3nc2s1	-3.3	0.2	-3.6	-32.8*!	-0.6
O=C(Nc1ccn(Cc2ccccc2F)n1)c1ccc(COc2ccc(Br)cc2)cc1	-10.2	51.5*	3.4	-53.9*	-1.0
COc1ccc(N2C(=O)C3C4C=CC(CC4)C3C2=O)c([N+](=O)[O-])c1 (stereo unspecified)	0.9	2.6	39.0*	23.8	-0.4
CCOC(=O)C1CCN(Cc2oc(CO)cc(=O)c2O)CC1	-0.4	4.3	30.4*	-4.0	-0.1
CCOC(=O)c1ccc(OC(=O)c2cn(-c3cccc(OC)c3)c(=O)c3ccccc23)cc1	-3.2	5.8	-14.0	21.5	1.3
CCOc1ccc(-c2csc(-c3c(N)c(C(=O)c4ccc5c(c4)OCO5)n4ccccc34)n2)cc1	-3.1	41.8*	9.1	-1.1	-2.2
CC/C(=N/NC(=O)CNc1ccc(Cl)cc1C)c1ccccc1	1.3	4.5	0.6	0.1	1.4
Cc1nn(C)c2c1c(-c1ccccc1)cc(=O)n2CC(=O)NC(C)(C)C	-5.4	6.8	-3.3	9.5	-0.7
COc1ccc(-c2nc(CN(Cc3cnn(C)c3)C(C)C)c(C)o2)c(OC)c1	-1.5	0.5	7.2	-31.1*	0.2
CCOC(=O)N1CCc2c(sc3c2c(=O)n(-c2ccc(Cl)cc2)c(=O)n3CC(C)C)C1	-3.2	3.4	2.9	5.2	-0.3
CN1C(=O)/C(=C/c2ccc(OCc3ccc(F)cc3)cc2)N(C)C1=S	-1.8	4.4	-0.9	-1.8	0.2
CC(=O)CSc1nc(N(C)C)nc(N(C)C)n1	-4.5	-2.0	1.8	/	-0.2
CN1CCN(S(=O)(=O)c2ccc(NC(=S)NC(=O)C3CCCC3)cc2)CC1	-5.9	0.4	8.6	-45.0*	0.4
O=C(COC(=O)CNC(=O)c1ccccc1)NCCc1ccccc1	1.6	4.5	-2.5	4.1	-0.2
